Results on 21 compounds are retold here after PubChem BioAssay (EPA / NIEHS).

Holding throughout (conditions): mRNA level, 48 h; actives raise or lower the signal
Read-out in assay [1]: matrix metalloproteinase-3 (MMP3), MMP3 (gene 4314)
Kind of assay: LTEA_HepaRG_MMP3: Life Technologies and Expression Analysis (LTEA) Assay for matrix metalloproteinase-3 (MMP3) using HepaRG (AID 2283519). The gist of the method: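 Human liver HepaRG cultures received chemicals (top concentration 100 uM, 0.5% DMSO) for 48 h in duplicate. MMP3 mRNA induction or loss was then assessed via TaqMan qRT-PCR with housekeeping-gene normalisation.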

Read-out in assay [2]: Paternally Expressed 10 (PEG10), PEG10 (gene 23089)
The assay can be described thus: LTEA_HepaRG_PEG10: Life Technologies and Expression Analysis (LTEA) Assay for Paternally Expressed 10 (PEG10) using HepaRG (AID 2283520).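 As to AC50: differentiated HepaRG human liver cells in serum-free induction medium with 0.5% DMSO; PEG10 transcript by qRT-PCR normalised to ACTB GAPDH and POLR2A.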 The gist of the method: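 qRT-PCR read-out: PEG10 mRNA normalised to three housekeeping genes, fitted bidirectionally against 0.5% DMSO vehicle. HepaRG cells received test chemicals for 48 h in serum-free induction medium, 8 points, top 100 uM, half-log steps.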

Read-out in assay [3]: Protein phosphatase 2A (PPP2R4), PTPA (gene 5524)
Kind of assay: LTEA_HepaRG_PPP2R4: Life Technologies and Expression Analysis (LTEA) Assay for Protein phosphatase 2A (PPP2R4) using HepaRG (AID 2283522). The essentials:
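HepaRG, 48 h exposure, 8-pt half-log series from 100 uM, 0.5% DMSO vehicle, duplicates. Readout: PPP2R4 mRNA, Fluidigm qRT-PCR, housekeeping-normalized. Bidirectional curve fit vs DMSO baseline.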

Read-out in assay [4]: Phosphatase and tensin (PTEN), PTEN (gene 5728)
The assay can be described thus: LTEA_HepaRG_PTEN: Life Technologies and Expression Analysis (LTEA) Assay for Phosphatase and tensin (PTEN) using HepaRG (AID 2283523). The gist of the method:
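Expression of PTEN is quantified in the human liver line HepaRG following two days of dosing (top concentration 100 uM, half-log dilutions, 0.5% DMSO). Values derive from bidirectional curve fitting relative to DMSO controls.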

Read-out in assay [5]: Pyruvate Dehydrogenase Kinase 4 (PDK4), PDK4 (gene 5166)
The assay can be described thus: LTEA_HepaRG_PDK4: Life Technologies and Expression Analysis (LTEA) Assay for Pyruvate Dehydrogenase Kinase 4 (PDK4) using HepaRG (AID 2283525). The gist of the method: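 Eight-point, half-log concentration series (max 100 uM, 0.5% DMSO) applied to differentiated HepaRG cells for 48 h in duplicate. Endpoint: PDK4 mRNA induction or repression by qRT-PCR against DMSO baseline.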

Read-out in assay [6]: NAD(P)H dehydrogenase [quinone] 1 (NQO1), NQO1 (gene 1728)
Kind of assay: LTEA_HepaRG_NQO1: Life Technologies and Expression Analysis (LTEA) Assay for NAD(P)H dehydrogenase [quinone] 1 (NQO1) using HepaRG (AID 2283526). The essentials:
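qRT-PCR read-out (Fluidigm TaqMan), normalized to three housekeeping genes, after 48 h chemical exposure of HepaRG cells. Concentrations: eight points, top 100 uM, half-log steps, 0.5% DMSO vehicle. Gain or loss of signal fitted relative to DMSO.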

Read-out in assay [7]: Nuclear factor erythroid 2-related factor 2 (Homo sapiens) (UniProt Q16236)
Kind of assay: LTEA_HepaRG_NFE2L2: Life Technologies and Expression Analysis (LTEA) Assay for Nuclear factor erythroid 2-related factor 2 (NFE2L2) Transcription Factor using HepaRG (AID 2283527).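 As to outcome: TaqMan qRT-PCR transcript level normalised to ACTB GAPDH and POLR2A housekeeping genes.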 The essentials: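 Human liver HepaRG line treated in duplicate for 48 h with an eight-point series topping at 100 uM. Gene expression of NFE2L2 by qRT-PCR, bidirectionally fitted against the vehicle control.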

Read-out in assay [8]: Signal transducer and activator of transcription 3 (Homo sapiens) (UniProt P40763)
The assay can be described thus: LTEA_HepaRG_STAT3: Life Technologies and Expression Analysis (LTEA) Assay for Signal transducer and activator of transcription (STAT3) using HepaRG (AID 2283529). The gist of the method: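 In this transcriptional endpoint, HepaRG cultures receive test chemicals at up to 100 uM for 48 h, tested in duplicate. STAT3 mRNA is normalized to ACTB, GAPDH and POLR2A.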

Read-out in assay [9]: succinate dehydrogenase complex iron sulfur subunit B (SDHB), SDHB (gene 6390)
Kind of assay: LTEA_HepaRG_SDHB: Life Technologies and Expression Analysis (LTEA) Assay for succinate dehydrogenase complex iron sulfur subunit B (SDHB) using HepaRG (AID 2283528). The gist of the method:
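A human HepaRG culture in serum-free induction medium received test chemicals for 48 h over an eight-point range capped at 100 uM. SDHB expression change was quantified by qRT-PCR.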

Read-out in assay [10]: solute carrier (SLC22A1), SLC22A1 (gene 6580)
Kind of assay: LTEA_HepaRG_SLC22A1: Life Technologies and Expression Analysis (LTEA) Assay for solute carrier (SLC22A1) using HepaRG (AID 2283524). The essentials:
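Transcript induction or suppression of SLC22A1 in human HepaRG cultures is scored after 48 h chemical treatment, with DMSO (0.5%) as baseline for bidirectional fitting. Concentrations span eight half-log points topping at 100 uM.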

Active and inactive are the calls of the source. The calls were made as follows: active = hit-call score of the fitted dose curve at least 0.9, where 1 is the maximum; inactive = score below 0.9.

Chain of Nuclear factor erythroid 2-related factor 2 (Homo sapiens) (Q16236 whole entry, looked up): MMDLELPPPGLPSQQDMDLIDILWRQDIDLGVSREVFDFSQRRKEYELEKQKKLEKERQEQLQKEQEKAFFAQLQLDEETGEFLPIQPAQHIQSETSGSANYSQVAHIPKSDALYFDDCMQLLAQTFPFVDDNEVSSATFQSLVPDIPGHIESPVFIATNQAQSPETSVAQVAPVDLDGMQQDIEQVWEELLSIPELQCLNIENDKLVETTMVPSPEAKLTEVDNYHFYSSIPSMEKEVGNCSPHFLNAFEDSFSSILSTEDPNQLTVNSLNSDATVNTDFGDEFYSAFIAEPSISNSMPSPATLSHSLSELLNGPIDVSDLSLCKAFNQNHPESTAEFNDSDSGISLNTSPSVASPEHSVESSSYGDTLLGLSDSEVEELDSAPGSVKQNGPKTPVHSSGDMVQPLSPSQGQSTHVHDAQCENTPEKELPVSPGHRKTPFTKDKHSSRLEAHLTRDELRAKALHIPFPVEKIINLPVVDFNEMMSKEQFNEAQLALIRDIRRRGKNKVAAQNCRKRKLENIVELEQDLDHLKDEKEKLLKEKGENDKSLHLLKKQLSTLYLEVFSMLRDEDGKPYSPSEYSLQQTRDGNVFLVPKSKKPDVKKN
Chain of Signal transducer and activator of transcription 3 (Homo sapiens) (P40763 whole entry, looked up): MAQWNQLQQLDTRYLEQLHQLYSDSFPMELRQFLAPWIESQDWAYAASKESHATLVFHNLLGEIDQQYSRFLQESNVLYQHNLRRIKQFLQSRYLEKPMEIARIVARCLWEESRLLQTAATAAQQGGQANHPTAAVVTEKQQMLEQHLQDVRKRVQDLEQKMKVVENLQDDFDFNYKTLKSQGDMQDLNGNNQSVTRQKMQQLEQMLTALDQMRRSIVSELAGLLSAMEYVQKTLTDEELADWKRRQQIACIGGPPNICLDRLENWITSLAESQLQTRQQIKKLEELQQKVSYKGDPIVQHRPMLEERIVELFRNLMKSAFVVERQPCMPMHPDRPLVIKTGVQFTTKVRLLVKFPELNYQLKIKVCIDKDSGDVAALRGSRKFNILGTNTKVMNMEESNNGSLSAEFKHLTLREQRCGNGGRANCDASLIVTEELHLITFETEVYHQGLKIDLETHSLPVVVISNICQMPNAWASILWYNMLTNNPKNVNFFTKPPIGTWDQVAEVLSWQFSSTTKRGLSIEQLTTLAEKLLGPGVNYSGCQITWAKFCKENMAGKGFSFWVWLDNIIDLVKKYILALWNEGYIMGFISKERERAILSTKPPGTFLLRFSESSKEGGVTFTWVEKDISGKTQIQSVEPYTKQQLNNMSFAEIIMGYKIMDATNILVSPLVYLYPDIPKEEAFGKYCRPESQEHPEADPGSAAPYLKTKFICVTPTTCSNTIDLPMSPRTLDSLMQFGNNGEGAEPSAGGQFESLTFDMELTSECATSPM

With `c1ccc2c(c1)Nc1ccccc1S2`, the outcome in [1], in assay [3], in assay [4], in assay [5], in [6] and in assay [7] was inactive. The call in assay [8] was inactive. Besides, the AC50 in assay [2] was 77.1 µM (active).
For `ClC1=C(Cl)C2(Cl)C3C(Cl)C(Cl)CC3C1(Cl)C2(Cl)Cl` (stereo not drawn), the AC50 in assay [1] is 23.6 µM (active); in assay [2] it was 2.31 µM (active). In addition, the compound was classed as inactive in assay [3], in [4], in assay [5], in [6], in assay [7] and in assay [8].
Turning to `c1cc2c3c(cccc3c1)CC2`, the compound was classed as inactive in [1], in assay [2], in [3], in assay [4], in assay [5] and in assay [6]. The result in assay [7] and in assay [8] was inactive.
In the case of `O=C(O)C(Cl)Cl`, the call in [1], in assay [2], in [3], in assay [4], in assay [5] and in assay [6] was inactive. The outcome in assay [7] and in assay [8] was inactive.
In the case of `CCOS(=O)(=O)OCC`, the compound was classed as inactive in assay [1], in assay [2], in assay [3], in assay [4], in assay [5] and in [6]. The compound was called inactive in [7] and in [8].
As for `CCC1(c2ccccc2)C(=O)N=C(O)NC1=O` (stereo not drawn), the outcome in assay [1], in assay [2], in [3], in [4], in [5] and in assay [6] was inactive. Further, the call in assay [7] and in assay [8] was inactive.
Turning to `CC(C)(C)OOC(C)(C)C`, the compound was called inactive in assay [1], in [2], in assay [3], in assay [4], in assay [5] and in assay [6]. For the same compound, the outcome in assay [7], in assay [9] and in assay [8] was inactive.
`CCCCN(CCCC)N=O`: the outcome in assay [1], in assay [2], in assay [3], in assay [4], in assay [5] and in [6] was inactive. Also, the compound was classed as inactive in assay [7] and in assay [8].
For the compound `CCCCN(CCCC)SN(C)C(=O)Oc1cccc2c1OC(C)(C)C2`, the compound was classed as inactive in [1], in [2], in assay [3], in assay [4], in assay [5] and in [6]. In addition, the compound was classed as inactive in assay [7] and in assay [8].
In the case of `COCCOCCO`, the outcome in assay [1], in assay [2], in assay [3], in assay [4], in assay [10] and in assay [5] was inactive. Besides, the call in assay [6], in assay [7] and in [8] was inactive.
For `O=[N+]([O-])c1ccccc1`, the result in assay [1], in assay [2], in assay [3], in assay [4], in [5] and in assay [6] was inactive. The call in assay [7] and in [8] was inactive.
Regarding `Nc1ccc2ccccc2c1`, the outcome in assay [1], in assay [2], in assay [3], in assay [4], in assay [5] and in assay [6] was inactive. In assay [8], the compound was classed as inactive. Further, the AC50 in [7] is 29.8 µM (active).
As to `CC(Cl)(Cl)C(=O)O`, the call in [1], in assay [2], in [3], in [4], in assay [5] and in assay [6] was inactive. Moreover, the call in assay [7] and in assay [8] was inactive.
For the compound `O=[N+]([O-])c1ccc(Cl)c(Cl)c1`, the compound was classed as inactive in [1], in assay [2], in assay [3], in [4], in [10] and in assay [5]. Further, the compound was classed as inactive in assay [6], in [7] and in assay [8].
On to `Nc1ccc(Cl)cc1`, for which the call in assay [1], in assay [2], in [3], in assay [4], in [5] and in assay [6] was inactive. Besides, the outcome in [7] and in [8] was inactive.
With `O=C(O)C1C(C(=O)O)C2(Cl)C(Cl)=C(Cl)C1(Cl)C2(Cl)Cl` (stereo not drawn), the result in assay [1], in assay [2], in assay [3], in assay [4], in [5] and in [6] was inactive. The compound was classed as inactive in [7] and in [8].
Take `CCNc1nc(Cl)nc(NC(C)(C)C)n1`: the compound was classed as inactive in [1], in [3], in assay [4], in assay [5], in assay [6] and in assay [7]. Also, the compound was classed as inactive in assay [8]. The AC50 in [2] was 17.4 µM (active).
Take `ClC(Cl)(Cl)c1ccccc1`: the compound was called inactive in assay [1], in assay [2], in assay [3], in [4], in [10] and in assay [5]. Further, the outcome in [6] and in assay [8] was inactive.
As for `c1ccc(OP(Oc2ccccc2)Oc2ccccc2)cc1`, the compound was classed as inactive in assay [1], in assay [2], in [3], in assay [4], in assay [5] and in [6]. Also, the compound was classed as inactive in assay [7], in [9] and in [8].
As for `CSC(C)(C)C=NO`, the outcome in assay [1], in [2], in assay [3], in assay [4], in assay [5] and in [6] was inactive. The call in assay [7] and in assay [8] was inactive.
Consider `O=P1(N(CCCl)CCCl)NCCCO1` (stereo not drawn), for which the result in [1], in assay [2], in assay [3], in [4], in [5] and in assay [6] was inactive. The compound was called inactive in assay [7], in [9] and in [8].

By AC50 is commonly meant the midpoint of the concentration-response curve, whichever way the signal moves.
